From PubChem BioAssay
The list is not random: actives were taken first. Their share in the collection is about 0.9%.
gsp agonist: agonists of gsp mutant (McCune-Albright syndrome) | Potency, µM (highest dose often 76.9 µM), actives largely listed as activators | hit rate 0.13% among 340,000 | gsp mutant cells, cAMP HTRF, 30 min | AID 624287; active = well fitted activation curve with a large enough effect; inconclusive = small, poorly fitted or top-dose-only effect, or another doubt; inactive = no such curve, though single readings can be large or run the other way; cell line not stated here;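 also: phosphodiesterase inhibitor Ro 20-1724 added with compounds to block cAMP breakdown; nearly all actives have a fitted effect of over 60% in size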
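Cells in DMEM/10% FBS with G418 were pretreated with compounds in DMSO plus […] (300 uM stock) for 30 min at 37C. cAMP was measured by HTRF (cAMP-d2 plus anti-cAMP antibody-K) after 30 min at room temperature.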
gsp antag: antagonizes gsp, the McCune-Albright syndrome mutation; gsp-mutant cells, cAMP HTRF, 30 min; Potency, µM (titrated, usually from 76.9 µM), most hits filed as inhibitors; hit rate 0.4% among 340,000; calls by dose curve; cell line not stated here;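 also: intracellular cAMP measured with PDE inhibitor Ro 20-1724 present during compound exposure; nearly all actives have a fitted effect of over 65% in size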
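Cells, 2000/well, grown 16–24 h in DMEM 10% FBS with 0.5 mg/ml G418, then compounds plus […] (300 uM addition stock), 30 min at 37C. cAMP read by HTRF (cAMP-d2 and anti-cAMP antibody-K in lysis buffer) after 30 min RT.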
RXFP1 antagonist: blocks the human relaxin receptor RXFP1; HEK293-RXFP1, relaxin-stimulated cAMP HTRF, 30 min; hits give low values; hit rate 0.59% among 350,000; activity change, negative = inhibition, % at 57.5 µM; Q9HBX9;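 active = activity change of -60% or lower, but not beyond a set lower limit; inconclusive = change between -60% and -40%, or beyond the set limit; inactive = change above -40%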
Target sequence (Q9HBX9 whole entry, looked up): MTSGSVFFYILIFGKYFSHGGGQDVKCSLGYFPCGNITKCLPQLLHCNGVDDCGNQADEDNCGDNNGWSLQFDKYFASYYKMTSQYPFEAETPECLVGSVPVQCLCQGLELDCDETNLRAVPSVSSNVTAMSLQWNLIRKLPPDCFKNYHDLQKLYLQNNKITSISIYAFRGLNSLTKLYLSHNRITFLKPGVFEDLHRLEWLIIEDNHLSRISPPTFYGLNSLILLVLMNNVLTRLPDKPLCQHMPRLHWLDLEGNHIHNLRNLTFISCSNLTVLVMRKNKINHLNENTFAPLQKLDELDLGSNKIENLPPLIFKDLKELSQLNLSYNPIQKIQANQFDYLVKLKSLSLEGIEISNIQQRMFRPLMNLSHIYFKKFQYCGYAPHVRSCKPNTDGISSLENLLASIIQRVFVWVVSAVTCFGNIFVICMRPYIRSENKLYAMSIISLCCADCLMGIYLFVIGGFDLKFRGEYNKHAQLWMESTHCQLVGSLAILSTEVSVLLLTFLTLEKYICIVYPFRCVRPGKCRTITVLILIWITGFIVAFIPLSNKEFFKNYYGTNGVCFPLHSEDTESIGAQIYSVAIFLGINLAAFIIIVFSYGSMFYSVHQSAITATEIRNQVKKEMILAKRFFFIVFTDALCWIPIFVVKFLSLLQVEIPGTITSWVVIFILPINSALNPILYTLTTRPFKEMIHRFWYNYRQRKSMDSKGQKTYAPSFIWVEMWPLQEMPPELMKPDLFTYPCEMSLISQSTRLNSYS
RXFP1 agonist: activates the human relaxin receptor RXFP1; HEK293T-RXFP1 cAMP TR-FRET, 30 min; response scale: percent of porcine relaxin response, buffer zero; Potency, µM (doses to about 57.5 µM), hits mostly activators; hit rate 0.3% among 370,000; active = well fitted activation curve with a large enough effect; inconclusive = small, poorly fitted or top-dose-only effect; also: nearly all actives have a fitted effect of over 60% in size
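Agonist response is measured as cAMP accumulation in an RXFP1-transfected HEK293T line under PDE4 inhibition. Values are scaled between buffer-only and 29 nM porcine relaxin, and EC50s come from standard Hill equation fits.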
Hits are given with their value; i = inactive; ? = inconclusive; nt = no result shown; ! = not active in a repeat; [ ] = remark or other dose.

SMILES | gsp agonist | gsp antag | RXFP1 antagonist | RXFP1 agonist
N#Cc1c(N)nc2c3c(sc(=N)c2c1N)NC(=O)CC3c1c(F)cccc1Cl (centres undefined) | i | i | i | ?
O=C(NCCc1ccc(Cl)cc1)c1ccc2c(c1)N(Cc1ccc(Cl)cc1)C(=O)CS2 | nt | nt | nt | i
CCOC(=O)c1c(NC(=S)NCCc2ccccc2)sc2c1CC(C(C)C)OC2 (centres undefined) | i | i | i | i
COc1ccc(-c2csc(NC(=O)CSc3n[nH]c(C)n3)n2)cc1 | i | 35µM | i | i
CC(=O)Nc1ccc(N2CCCCC2)c(C(=O)Nc2cccc(C)c2)c1 | i | i | i | i
CCOC(=O)/C(=N\Nc1cc(Cl)ccc1Cl)N1CC(C)OC(C)C1 (centres undefined) | ? | i | i | i
CC(C)(C)c1cc(CN2CCN(CCO)CC2)cc(C(C)(C)C)c1O | i | i | i | i
Cc1csc2ncc(C(=O)NC(C)c3ccccc3)c(=O)n12 (centres undefined) | 18µM | i | i | i
CCOc1ccc(OCCOc2ccc(/C=C/C(=O)O)cc2OCC)cc1 | i[15.4 µM] | 20µM | i | i
CSc1nc(-c2ccccc2)c(C#N)c(=O)[nH]1 | ? | i | i | ?
COc1c(OC(C)=O)ccc(/C=C/c2ccc3ccccc3n2)c1[N+](=O)[O-] | i | 25µM | i | i
CC1(C)CC(C(CCN(Cc2ccccc2)C(=O)c2ccco2)c2ccc(F)cc2)CCO1 (centres undefined) | i | 28µM | i | i
CCOc1cc(-c2ccc(OC(=O)c3ccc(OC)cc3)c(OC)c2)cc(=O)c2c(C)oc(C)c12 | nt | nt | i | i
CC(=O)c1sc(C(C)(C)C)cc1NC(=O)CCC(=O)O | 8.9µM | i | i | ?
CCN(CC)CC(=O)OCC(=O)[C@@]1(O)CC[C@H]2[C@@H]3CCC4=CC(=O)CC[C@]4(C)[C@H]3[C@@H](O)C[C@@]21C | nt | nt | i | nt
CCOC(=O)c1ccc(NC(=O)Cn2cc(C(=O)c3ccc(CC)cc3)c(=O)c3ccc(C)nc32)cc1 | nt | nt | i | 32µM
C(=N\Nc1nc2ccccc2[nH]1)/c1c[nH]c2ccccc12 | i[15.4 µM] | 40µM | i | i
O=C(Nc1ccc(N2CCN(c3ccc(C(F)(F)F)cn3)CC2)nc1)c1cccs1 | i[15.4 µM] | i | i | i
CCc1ccc(NC(=O)C2CCN(S(=O)(=O)c3c(C)noc3/C=C/N(C)C)CC2)cc1 | i | i | -62 | i
Cc1coc2ccccc2c1=O | nt | nt | i | nt
COC(=O)c1ccc2nc(NC(=O)C(C)(C)C)sc2c1 | i[15.4 µM] | i | -85 | i
CCOC(=O)N1CCN(C(=O)c2cc3cc(Cl)ccc3[nH]2)CC1 | i | 50µM | i | i
C=C1C(=O)c2sccc2C(c2ccc(OC)c(OC)c2)C1COC(C)=O (centres undefined) | i | i | -104 | nt
O=C(Nc1cccc(-c2nc3ccccc3s2)c1)c1cccs1 | i[15.4 µM] | 22µM | i | i
CC(=O)OCC(=O)C1CCC2C3CC=C4CC(O)CCC4(C)C3CCC12C (centres undefined) | nt | i | nt | i
SMILES | gsp agonist | gsp antag | RXFP1 antagonist | RXFP1 agonist
CC1CCCCN1CCCNC(=O)c1cc(Sc2cccc(Cl)c2)nc2ccccc12 (centres undefined) | nt | nt | i | i
COCCCNCCOCCOc1ccc(Cl)cc1C(C)(C)C | i | i | -64 | i
O=C(NNc1nc(=O)c2cccnc2s1)c1ccccc1O | i[15.4 µM] | i | i | 16µM
O=c1c2c3c(sc2nnn1Cc1ccc(F)cc1)CCCC3 | nt | nt | i | i
CC(CC(C#N)(c1ccccc1)C(C)C)N(C)C (centres undefined) | nt | nt | i | nt
COC(=O)c1ccc2nc(NC(=O)C3CCCCC3)sc2c1 | i | i | i | i
Cc1[nH]n(-c2ccccc2)c(=O)c1C(c1ccc(O)c([N+](=O)[O-])c1)c1c(C)[nH]n(-c2ccccc2)c1=O | i | 11µM | i | nt
Cn1c(SCc2cccc(F)c2)nc2c([nH]c3ccccc32)c1=O | nt | nt | i | ?
CSc1nnc(NC(=O)c2nc(S(=O)(=O)Cc3ccccc3F)ncc2Cl)s1 | i[15.4 µM] | 35µM | i | i
CCOc1cc(-c2ccc(OC(=O)c3ccccc3Cl)c(OC)c2)cc(=O)c2c(C)oc(C)c12 | nt | nt | -73 | i
COc1ccccc1NC(=O)c1cc2ccc3cccnc3c2[nH]1 | nt | nt | -71 | i
COc1ccc(CSCC(=O)Nc2ccc(S(=O)(=O)N3CCCCCC3)cc2)cc1 | i | i | i | i
COc1ccc(NC(=O)CSCC(=O)Nc2ccc(S(=O)(=O)N3CCCCC3)cc2)cc1 | i[15.4 µM] | i | -64 | i
CCc1ccc(NC(=O)C2CCN(S(=O)(=O)c3c(C)noc3/C=C/c3cccs3)CC2)cc1 | nt | nt | i | i
N#Cc1c(-c2cccs2)nc(SCc2ccc(Cl)cc2)[nH]c1=O | i[15.4 µM] | i | i | 16µM
CCOc1ccc(NC(=O)CSC2=Nc3ccccc3C3=NC(CC(=O)NCc4ccc5c(c4)OCO5)C(=O)N23)cc1 (centres undefined) | nt | nt | i | i
CCn1nc(C)cc1-c1nnc(Sc2ncc([N+](=O)[O-])s2)n1C | i | i | -73 | i
COc1cccc(NC(=O)Nc2nc(-c3ccc(OC)c(OC)c3)cs2)c1 | ? | i | -62 | i
COc1ccc(C(C)=O)cc1CSc1nnc(Nc2ccc(C)cc2C)s1 | i[15.4 µM] | i | i | i
O=C(NC1CCCC1)c1cc2cc(Br)ccc2o1 | 2.5µM | i | i | i
CCCCn1c(=N)n(CCOc2ccccc2OC)c2ccccc21 | nt | nt | i | i
O=C/C=C/c1c(-c2ccccc2)cc2oc3ccccc3cc1-2 | i | i | -91 | i
CC(C)N1CCC2(CC1)N=C(c1ccc3c(c1)OCO3)CC(c1cc(Cl)ccc1O)N2 (centres undefined) | i | i | -67 | i
CN1CCN(c2ccccc2NC(=O)c2ccc(-c3ccccc3)cc2)CC1 | i | 50µM | i | i
O=C1CCC(C(=O)N(CCO)Cc2ccccc2)CN1CCc1cccc(F)c1 (centres undefined) | i | nt | i | nt
SMILES | gsp agonist | gsp antag | RXFP1 antagonist | RXFP1 agonist
CCc1ccc(CN(Cc2ccco2)C(=O)c2ccc(OC)cc2)cc1 | nt | nt | -63 | i
CN1c2ccsc2C(O)=C(C(=S)Nc2ccc(F)c(Cl)c2)S1(=O)=O | i | 35µM | i | i
Cc1cc(-c2ccccc2)nc(SCc2ccc(C(=O)O)cc2)n1 | i | 35µM | i | i
Cc1ccc(C)c(SCC(=O)Nc2cccc(S(=O)(=O)N3CCOCC3)c2)c1 | i[15.4 µM] | i | i | i
Cc1cc(=O)n2c(C(=O)Nc3ccc(Br)cc3)c(C(=O)Nc3ccccc3)sc2n1 | nt | nt | i | i
CCc1nnc(NC(=O)c2nc(S(=O)(=O)Cc3ccc(C)cc3)ncc2Cl)s1 | i[15.4 µM] | 28µM | i | i
CCCOc1ccc(NC(=O)CC2C(=O)N(c3ccccc3)C(=O)N2CCC(C)C)cc1 (centres undefined) | nt | nt | i | i
CCc1cccc(NC(=O)CCCn2nc(C)c3c(C)n(-c4ccccc4)nc3c2=O)c1 | i | i | -66 | i
Cc1cn2c(=O)cc(COC(=O)c3cccc(NC(=O)COc4ccccc4)c3)nc2s1 | nt | nt | i | i
